Measurements reported in PubChem BioAssay (NCATS).
Records with an inconclusive call do not appear. A number with no mark means an inactive call. The source made the active and inactive calls. Calls follow the shape of the dose curve; as a rule, active = well fitted inhibition curve with a large enough effect; inconclusive = small, poorly fitted or top-dose-only effect; inactive = flat fitted curve, though single readings scatter. *1 amine or outer side, *2 acyl side, *3 side chain or, on linkers, in order; H or OH if unused. Where a SMILES comes first, the peptide text is derived from it. Bridges are numbered along the chain shown (N, C = ends). [ ]: non-standard residue; d: D form. The star is where a group is joined. X5 = NC1=N[C@@H]([C@H](N[*:1])C(=O)[*:2])C[C@H](O)N1; ΔAla(Z-3-ureido) = NC(=O)N/C=C(\N)C(=O)O; β3hOrn = NCCC[C@H](N)CC(=O)*; Dap = NC[C@H](N)C(=O)O

Test: P-glycoprotein substrates identified in KB-8-5-11 adenocarcinoma cell line, qHTS therapeutic library screen (AID 1346987); also: nearly all actives have a fitted effect of over 65% in size
Conditions: KB-8-5-11 (P-gp overexpressing) viability, CellTiter-Glo, 72 h; series mostly up to 44.5 µM; activity change, negative = cytotoxicity: at the top concentration
In short: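 In this qHTS, P-gp-rich KB-8-5-11 cells received library compounds across a concentration range. Viability was quantified by luminescence after 72 h at 37 degree C.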
% is scaled to controls: 0 for no effect and ±100 for the full control effect; potency is read from the fitted curve at half-maximal effect.

Row | SMILES | activity change, negative = cytotoxicity | Potency
1 | CCCC1C(=O)N2C(N(C)C)=Nc3ccc(C)cc3N2C1=O (centres undefined) | 2.39% [at 17.3 µM] | –
2 | CCN(CC)CCOc1ccccc1OC | 0.728% | –
3 | CC(C)[C@H](N)C(=O)OCC(CO)OCn1cnc2c(=O)[nH]c(N)nc21 (some centres undefined) | -15.2% | –
4 | O=C1C2CC3CC1CC(O)(C3)C2 | -7.82% | –
5 | NCCC[C@H](N)CC(=O)N[C@H]1CNC(=O)[C@H]([C@H]2C[C@H](O)NC(N)=N2)NC(=O)/C(=C/NC(N)=O)NC(=O)[C@H](CO)NC(=O)[C@H](CO)NC1=O (β3hOrn-[Dap]SS[ΔAla(Z-3-ureido)][X5]; lactam 1-C) | -3.38% | –
6 | CCCCCc1ccc(C)cc1O | 1.52% | –
7 | Cn1cc(NC(=O)c2cc(NC(=O)c3cc(NC=O)cn3C)cn2C)cc1C(=O)NCCC(=N)N | 2.34% | –
8 | Cc1cccc(Nc2ncccc2C(=O)O)c1C | -4.27% | –
9 | CC1CCCC(C)N1NC(=O)c1ccc(Cl)c(S(N)(=O)=O)c1 (centres undefined) | 6.8% [at 17.3 µM] | –
10 | FC(F)(F)COCC(F)(F)F | 12.1% | –
11 | CCCCCCCCCCCCCCCCCCCCCC(=O)Nc1ccn([C@@H]2O[C@H](CO)[C@@H](O)[C@@H]2O)c(=O)n1 | -0.904% | –
12 | CCC[C@@H]1C[C@@H](C(=O)N[C@@H]([C@H]2O[C@H](SC)[C@H](O)[C@@H](O)[C@H]2O)[C@H](C)Cl)N(C)C1 | 1.83% | –
13 | CC(C)c1ncc([N+](=O)[O-])n1C | -10.5% | –
14 | CC1=C(/C=C/C(C)=C/C=C/C(C)=C/C(=O)Oc2c(C)c(C)c3c(c2C)CC[C@@](C)(CCC[C@H](C)CCC[C@H](C)CCCC(C)C)O3)C(C)(C)CCC1 | -5.81% | –
15 | CC(C)OC(=O)Nc1ccc2nc(-c3cscn3)[nH]c2c1 | – | 4.61 µM (active)
16 | CN1C(=O)OC(C)(C)C1=O | 5.75% [at 17.3 µM] | –
17 | CC(=O)[O][Al][O]C(C)=O | -6.98% | –
18 | C=N[C@@H](C(=O)N[C@@H]1C(=O)N2[C@@H]1SC(C)(C)[C@@H]2C(=O)O)c1ccccc1 | 21.1% | –
19 | CC/C=C\C/C=C\C/C=C\C/C=C\C/C=C\CCCC(=O)O | 10.1% | –
20 | O=C(/C=C/c1cccc(F)c1)NC1CC1 | 7.34% | –
21 | CC(/C=C/C=C(\C)C(=O)O[C@@H]1O[C@H](CO[C@@H]2O[C@H](CO)[C@@H](O)[C@H](O)[C@H]2O)[C@@H](O)[C@H](O)[C@H]1O)=C\C=C\C=C(C)\C=C\C=C(/C)C(=O)O[C@@H]1O[C@H](CO[C@@H]2O[C@H](CO)[C@@H](O)[C@H](O)[C@H]2O)[C@@H](O)[C@H](O)[C@H]1O | 2.99% | –
22 | COC1[C@@H](O[C@@H]2O[C@H](C)[C@@H](O[C@H]3C[C@@](C)(O)[C@H](OC(=O)CC(C)C)[C@H](C)O3)[C@H](N(C)C)[C@H]2O)[C@@H](CC=O)C[C@@H](C)[C@@H](O)/C=C/C=C/C[C@@H](C)OC(=O)C[C@H]1OC(C)=O (some centres undefined) | 0.975% [at 17.3 µM] | –
23 | CC(C)(CO)[C@@H](O)C(=O)NCCCC(=O)O | 0.432% | –
24 | O=C1N=C2SCCN2C(=O)C1Cc1ccc(Cl)cc1 (centres undefined) | -0.0165% | –
